PKA-R2B activ: activates the human PKA-R2B holoenzyme complex | P22694+P31323 | PKA-R2B holoenzyme dissociation, Cy5-IP20 fluorescence polarization; R2B truncated from residue 108, S112A mutant; 0% DMSO only, 100% 113 µM cGMP | activation, % at 11.4 µM | 0.079% of 340,000 active;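 active = activation above a cutoff set at the mean over all compounds plus 3 SD, cut at about 18% in these data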;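 also: higher means more holoenzyme dissociation and a rise in polarization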
Target sequence (P31323 whole entry, looked up, other chains not shown, the tested form may be a part): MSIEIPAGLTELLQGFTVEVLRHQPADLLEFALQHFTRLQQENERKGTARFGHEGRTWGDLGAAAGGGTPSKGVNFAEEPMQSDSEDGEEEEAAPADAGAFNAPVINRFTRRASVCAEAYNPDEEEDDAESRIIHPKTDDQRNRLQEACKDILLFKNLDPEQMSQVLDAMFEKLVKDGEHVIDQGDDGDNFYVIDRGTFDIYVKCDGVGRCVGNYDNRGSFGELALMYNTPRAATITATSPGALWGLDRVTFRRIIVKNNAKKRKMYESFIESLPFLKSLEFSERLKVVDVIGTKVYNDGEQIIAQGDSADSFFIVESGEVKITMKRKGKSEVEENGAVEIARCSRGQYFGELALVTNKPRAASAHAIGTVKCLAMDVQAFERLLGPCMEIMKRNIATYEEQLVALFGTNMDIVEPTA
PKA-R1A act: PKA-R1A complex activation; AID 504707; PKA-R1A dissociation, Cy5-IP20 fluorescence polarization; scaled: DMSO 0%, 113 µM cGMP 100%; activation, % at 11.4 µM; 0.083% of 340,000 active; P00514+P68181;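 active = percent activation above the mean of all tested compounds plus 3 SD, cut at about 19% in these data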;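 also: higher means more PKAc released from R1A so a rise in polarization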
JMJD2C inh: human JMJD2C demethylase inhibition; inhibition, % at 2.35 µM; Q9H3R0; AID 2099; 0.069% of 330,000 active; GST-JMJD2C(1-420) H3K9me3 demethylation, DELFIA europium;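 active = more than half of a compound's replicate wells show inhibition beyond 50%, single wells judged on their own value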;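 also: signal counts dimethyl H3K9 product captured on neutravidin plate; 0% = median of DMSO wells and 100% = 0.3 times that DMSO median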
PolyA inh: inhibitors of polyadenylation in S. cerevisiae. 0.02% of 300,000 active. S. cerevisiae SKY197-pL101 polyadenylation reporter, beta-gal luminescence; efflux-impaired pdr1/pdr3 knockout yeast; score 100 = 6 SD above DMSO. activity score, % at 12 µM;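 active = lowest replicate activity score at least 50, where 100 means six control SD above control mean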;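 also: yeast exposed to compound for 9 h at 30 °C; higher score means more reporter readthrough which indicates perturbed polyadenylation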
V-ATPase pHluor: regulators of yeast V-ATPase proton transport; AID 504577; 0.37% of 350,000 active; S. cerevisiae, pHLuorin cytosolic pH fluorescence; response, % at 10 µM; in the data active = response mostly above about 7.3%, no sharp cut-off; inactive = mostly below about 5.4%; also: actives read high
CR mimetic SO: lowers age-related superoxide in aged yeast cells | AID 2690 | S. cerevisiae aged cells, superoxide DHE fluorescence; hits give low values | 0.18% of 330,000 active | superoxide response (% of plate mean), % at 10 µM;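 active = superoxide response under a set limit, about three screen SD below normal, cut at about 65% in these data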;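 also: yeast aged for seven days with compound at 30 °C before DHE staining; 100% = average MFI of all compound-treated wells on the plate with controls excluded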
Numbers without * were called inactive; i = inactive; u = inconclusive; x = no result shown. This is a sample that favours compounds with a hit; in the whole collection about 0.78% have one here.

SMILES | PKA-R2B activ | PKA-R1A act | JMJD2C inh | PolyA inh | V-ATPase pHluor | CR mimetic SO
COc1cccc(CNC(=O)C2=Cc3cccc(OC)c3OC2)c1 | -11.5 | 0.5 | 19.2 | -5.3 | -3.6 | 103.4
O=C1N=c2ccc([N+](=O)[O-])cc2=C1c1sc(=O)[nH]c1O | -8.7 | -4.3 | -8.0 | -0.9 | 3.8 | 121.0
CC1CCCCC12NC(=O)N(CC(=O)N1CCN(S(=O)(=O)c3ccc4c(c3)CCC4)CC1)C2=O (stereo not given) | 5.5 | 10.6 | x | x | 24.6* | x
COc1ccc(NC(=O)N(C)C[C@H]2Oc3ccc(NS(=O)(=O)c4ccccc4)cc3C(=O)N([C@H](C)CO)C[C@@H]2C)cc1 | -13.1 | -10.6 | x | x | 4.3 | x
Cc1ccc(S(=O)(=O)N(C)c2ccc(C(=O)O)cc2)cc1 | -6.4 | -5.9 | 4.7 | -6.1 | -0.9 | 103.8
COCCN(C(=O)COC(=O)CCc1ccccc1)c1c(N)n(Cc2ccccc2)c(=O)[nH]c1=O | -3.5 | 7.3 | x | x | -0.7 | x
O=C(Nc1nc(-c2ccccc2)cs1)c1ccc2c(c1)S(=O)(=O)c1ccccc1C2=O | 1.1 | 4.8 | -7.5 | 18.0 | 2.0 | 93.5
COc1cccc(NC(=O)CN2CCC(C)CC2)c1 | 1.0 | 7.4 | -7.4 | 19.5 | -0.2 | 93.2
CCN(Cc1ccc(OC)c(F)c1)C(=O)/C=C/c1ccc(S(=O)(=O)N2CCOCC2)cc1 | -0.2 | -2.7 | 4.1 | x | 0.4 | 77.9
O=C(NNC(=S)NC1CC2C=CC1C2)c1cccnc1 (stereo not given) | x | x | 1.7 | 66.0* | -0.3 | 102.3
COc1ccc(OCCCC(=O)Nc2ccc3c(c2)OCO3)cc1 | -1.1 | 6.0 | -11.0 | -19.9 | 15.9* | 91.0
Cc1ccc(-n2ncc(C(=O)Nc3cc(Cl)ccc3C)c2C2CCNCC2)cc1C | 2.7 | 11.6 | 5.4 | 7.8 | 31.7* | 119.8
COc1cccc(NC(=O)CSc2nnc(-c3cc(C)[nH]n3)n2N)c1 | -9.3 | -11.8 | 8.3 | 1.8 | -1.4 | 88.8
COC(=O)CSC1=NS(=O)(=O)c2ccccc21 | -6.5 | 6.8 | -16.3 | 0.7 | 11.3* | 85.4
Cc1ccc(S(=O)(=O)N(C)C[C@@H]2OCc3cnnn3CCCC(=O)N([C@@H](C)CO)C[C@@H]2C)cc1 | -6.2 | 4.6 | x | x | 2.2 | x
Cc1cc2ccccn2c1C(=O)c1ccncc1 | -4.9 | -10.2 | 69.3* | -1.2 | 0.9 | 93.8
Cc1cccn2c(=O)c(C(=O)NC3CC(C)CC(C)(C)C3)c(O)nc12 (stereo not given) | -9.2 | -8.5 | 52.5* | 4.8 | 6.7 | 92.9
COc1cccc(NC(=O)c2cc([N+](=O)[O-])ccc2NC(=O)CNCC2CCCO2)c1 (stereo not given) | 3.3 | -10.2 | 5.4 | -1.2 | -2.1 | 64.5*
O=C(CSc1nnc(CNC(=O)c2cccs2)o1)c1ccccc1 | 3.1 | 4.6 | 96.6* | 10.8 | 4.9 | 108.7
NC(=O)NC1(C(=O)O)CCCC1 | 3.9 | -4.7 | x | x | -1.1 | x
CC1=C(C(=O)OC(C)C)C(c2cn(-c3ccccc3)nc2-c2cccs2)NC(=O)N1 (stereo not given) | 4.8 | -5.9 | 7.8 | -3.5 | 15.7* | 109.0
Cc1ccc(NC(=O)CSc2nnc(-c3cnccn3)n2-c2ccccc2)cc1 | 3.5 | -0.1 | 7.5 | 7.8 | 16.2* | 106.6
Cc1ccc(S(=O)(=O)N2CCOCC2)cc1C(=O)Nc1ccc(C(N)=O)cc1 | -1.0 | -8.2 | -7.7 | -5.8 | 16.0* | 106.7
COC(=O)Cc1c(C)c2ccc(OC(=O)c3ccccc3)cc2oc1=O | -3.1 | 2.9 | u | -1.3 | 20.2* | 107.0
Nc1ccc2nc(SCC(=O)Nc3ccc(N4CCOCC4)c(Cl)c3)sc2c1 | 2.8 | 2.3 | 2.6 | 5.6 | 1.1 | 103.1
Cc1ccc(CCNS(=O)(=O)c2ccc3c(c2)C(C)(C)C(=O)N3C)cc1 | 12.2 | -14.0 | -3.7 | 8.3 | 25.0* | 87.8
N#CC12C(N)=NC3(OCCO3)C1(C#N)C1=C(CCC1)NC2c1ccccc1 (stereo not given) | -6.8 | -15.4 | -1.2 | -20.9 | 0.2 | 117.8
COc1ccc(C(=O)N/C(=C\c2cccc3ccccc23)C(=O)N2CCN(C)CC2)cc1 | -8.1 | -11.3 | -25.3 | x | -0.2 | 78.9
COc1ccc(NS(=O)(=O)c2cccc(C(=O)NN=Cc3cc(Br)c(O)c(Br)c3)c2)cc1 | -1.9 | -9.3 | -12.0 | x | 0.1 | 95.3
